# Laboratory results as given in PubChem BioAssay AID1445 (SRMLSC, 2008).
# The campaign covered roughly 220,000 compounds. About 910 (0.41%) were called active. The full list was thinned out, with actives kept by preference. Entries with a potency or affinity are not part of this list. Values without a mark were called inactive.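 Rule for the calls: active = primary inhibition above the hit cutoff, then over 50% inhibition at one or more dose response concentrations (cut at about 23% in these data, passing the limit was not always enough); inconclusive = conflicting primary data, or primary hits not chosen for dose response; inactive = low primary inhibition, or under 50% at every dose.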
# Molecular target: Aminopeptidase N (Plasmodium falciparum (isolate 3D7)) (UniProt O96935)
# Sequence (O96935 whole entry, looked up): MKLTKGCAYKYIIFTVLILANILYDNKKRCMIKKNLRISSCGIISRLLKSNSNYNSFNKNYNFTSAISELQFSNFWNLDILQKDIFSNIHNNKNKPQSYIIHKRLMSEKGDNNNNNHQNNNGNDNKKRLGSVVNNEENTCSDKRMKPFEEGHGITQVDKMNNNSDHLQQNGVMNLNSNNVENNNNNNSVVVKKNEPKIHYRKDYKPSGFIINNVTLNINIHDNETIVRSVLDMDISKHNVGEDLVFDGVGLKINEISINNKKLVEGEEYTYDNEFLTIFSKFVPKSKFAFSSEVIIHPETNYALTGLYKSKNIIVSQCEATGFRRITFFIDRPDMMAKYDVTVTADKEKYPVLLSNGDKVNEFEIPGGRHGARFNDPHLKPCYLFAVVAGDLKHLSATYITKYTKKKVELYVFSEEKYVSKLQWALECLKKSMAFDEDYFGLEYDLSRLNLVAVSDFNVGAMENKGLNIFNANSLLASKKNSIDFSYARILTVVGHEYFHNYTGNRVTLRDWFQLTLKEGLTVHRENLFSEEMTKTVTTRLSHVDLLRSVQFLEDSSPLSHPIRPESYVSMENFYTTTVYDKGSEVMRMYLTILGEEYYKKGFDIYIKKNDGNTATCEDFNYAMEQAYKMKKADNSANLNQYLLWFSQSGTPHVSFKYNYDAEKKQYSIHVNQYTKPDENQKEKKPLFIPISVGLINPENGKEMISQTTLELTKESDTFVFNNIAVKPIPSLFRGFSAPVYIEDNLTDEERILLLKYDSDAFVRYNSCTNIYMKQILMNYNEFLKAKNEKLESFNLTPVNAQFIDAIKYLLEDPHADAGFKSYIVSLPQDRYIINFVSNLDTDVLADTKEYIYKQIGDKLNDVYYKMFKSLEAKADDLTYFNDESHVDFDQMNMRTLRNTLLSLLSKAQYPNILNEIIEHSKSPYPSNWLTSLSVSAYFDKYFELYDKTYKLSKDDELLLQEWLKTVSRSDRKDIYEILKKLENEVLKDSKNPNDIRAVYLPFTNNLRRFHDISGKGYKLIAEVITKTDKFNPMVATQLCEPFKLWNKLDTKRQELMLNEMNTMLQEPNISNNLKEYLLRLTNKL
# Assay: malaria alanyl aminopeptidase activity blockers – biochemical, fluorogenic H-Leu-NHMec substrate, 1536-well (AID 1445);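 note: plate controls were DMSO full reaction for no effect and no enzyme background for full effect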
# Conditions: recombinant M1AAP, H-Leu-NHMec fluorogenic kinetic assay
# [1] = at 30 µM, hits give high values unless noted
compound,measurement,setting,value
CC1=C(CCN2CCN(C(C)C)C(CCO)C2)C(C)(C)CCC1 (configuration not stated),inhibition,[1],2.23%
CCn1c(Cn2nnc(-c3ccccc3)n2)nnc1SCC(=O)Nc1cccc(C(C)=O)c1,inhibition,[1],0.07%
COc1ccc(/C=N/NC(=O)c2cc(Br)ccc2O)cc1Cn1cc(Cl)cn1,inhibition,[1],0.18%
O=c1[nH][nH]c(-c2ccccc2)c1C=Nc1ccc(C(F)(F)F)cc1,inhibition,[1],2.58%
CC1=C(C#N)c2nc(N)c(C#N)c(C)c2/C1=C\c1ccc(C)cc1,inhibition,[1],6.97%
CC1=C(C#N)c2nc(N)c(C#N)c(C)c2/C1=C\c1ccc(OCC(=O)O)c(Cl)c1,inhibition,[1],11.5%
CSc1ccc(/C=C/c2ccc3cccc(O)c3n2)cc1,inhibition,[1],8.1%
COC(=O)c1ccc(/C=C/c2ccc3cccc(OC)c3n2)cc1,inhibition,[1],20.2%
O=C(COc1ccc(F)cc1)N(c1ccccn1)C1CCCCC1,inhibition,[1],2.11%
COc1ccc(N2C(=O)C3CCCN3C2c2cccc(OC)c2OC)cc1 (configuration not stated),inhibition,[1],3.05%
CCN(CC)CC(O)Cn1c(-c2ccccc2Cl)nc2ccccc21 (configuration not stated),inhibition,[1],3.4%
Cc1ccc(CN2CCN(/N=C/c3ccc(C(F)(F)F)cc3)CC2)cc1,inhibition,[1],5.42%
C#CCCOC(=O)N1C2=NC(C(=O)OC)=C(C(=O)OC)[C@@H]3N(C)c4ccccc4[C@]23C[C@H]1C(=O)OC,inhibition,[1],3.66%
C#CCCOC(=O)N1C2=NC(C(=O)OC)=C(C(=O)OC)[C@@H]3N(Cc4ccccc4)c4ccccc4[C@]23C[C@H]1C(=O)OC,inhibition,[1],8.52%
COC(C[C@H](O)CC(=O)[C@H](C)OCc1ccccc1)OC,inhibition,[1],1.19%
COC(=O)c1sc2nc(-c3ccccc3)c3c(c2c1N)CCCC3,inhibition,[1],0.85%
COc1ccc(CN(C)C(=S)Nc2ccc(OC(F)F)cc2)cc1,inhibition,[1],-1.27%
O=C1CCCc2nc3nc4ccccc4n3cc21,inhibition,[1],-2.88%
CC1CCN(C(=O)CSc2nc(N)cc(N)n2)CC1,inhibition,[1],-2.52%
CCOc1ccc(-n2c(=S)sc3c(=O)[nH]c(SCC(=O)NCC4CCCO4)nc32)cc1 (configuration not stated),inhibition,[1],18.3%
CCOC(=O)CSc1nc2c(sc(=S)n2-c2ccccc2)c(=O)[nH]1,inhibition,[1],7.91%
CCOC(=O)CSc1nc2c(sc(=S)n2-c2ccc(OCC)cc2)c(=O)[nH]1,inhibition,[1],13.9%
CCOc1ccc2c(c1)c1nnc(SCC(=O)N3CCC(C)CC3)nc1n2C,inhibition,[1],7.57%
CCOc1ccc(-n2c(=S)sc3c(=O)[nH]c(SCC(=O)NC(C)CC)nc32)cc1 (configuration not stated),inhibition,[1],11.5%
CCOC(=O)CC(=O)CSc1nc2c(sc(=S)n2-c2ccccc2)c(=O)[nH]1,inhibition,[1],21.4%
CCOc1ccc(-n2c(=S)sc3c(=O)[nH]c(SCC(=O)NCc4ccco4)nc32)cc1,inhibition,"at 30 µM, hits give high values",29.8% (active)
same,inhibition,at 100 µM (top of the series),46.1%
CCN(CC)C(=O)CSc1nc2c(sc(=S)n2-c2ccccc2)c(=O)[nH]1,inhibition,[1],5.01%
CCCc1ccc(OCC(=O)NNC(=O)c2cccnc2)cc1,inhibition,[1],-2.33%
Cc1cc(C(F)(F)F)nc(Nc2nc(C)c3ccccc3n2)n1,inhibition,[1],10.9%
COc1cc2ccc(=O)oc2cc1OCC(O)C(C)(C)O (configuration not stated),inhibition,[1],14.1%
COc1cccc(/C=N/Nc2nc3ccccc3n3cnnc23)c1,inhibition,[1],0.89%
CCOC(=O)c1cc(-c2ccccc2)n(CCC(=O)N2CCN(c3ccc(OC)cc3)CC2)c1C,inhibition,[1],5.67%
Cc1cc(C)n(/N=C/c2c[nH]c3ccccc23)c(=O)c1C#N,inhibition,[1],5.27%
CCc1ccc(NC(=O)CSc2nc3ccsc3c(=O)n2CCCCCC(=O)O)cc1,inhibition,[1],-11.3%
COc1cc(NC(C)=O)ccc1-c1cc2ccccc2oc1=O,inhibition,[1],4%
COc1ccc(NC(=O)C2CCC(=O)N2)cc1 (configuration not stated),inhibition,[1],3.48%
COc1ccc(C(C(=O)NC(C)(C)C)N(C(=O)CNC(=O)c2cccs2)c2ccc(C)cc2)cc1OC (configuration not stated),inhibition,[1],-2.96%
O=C(COC(=O)c1ccc(Cl)nc1)Nc1ccc(S(=O)(=O)N2CCCC2)cc1,inhibition,[1],9.72%
Nc1ccc(C23CC4CC(CC(C4)C2)C3)cc1,inhibition,[1],1.15%
CC(=O)c1cnc2c(-c3ccc(Cl)cc3)cnn2c1C,inhibition,[1],-0.05%
CCOC(=O)c1cnc2c(-c3ccc(Cl)cc3)cnn2c1C,inhibition,[1],-12.2%
CC(C)(C)C(=O)NC(=S)Nc1ccc(F)cc1,inhibition,[1],4.15%
O=c1cc(-c2ccc(F)cc2F)[nH]c2ccccc12,inhibition,[1],-3.62%
O=c1cc(CN2CCN(S(=O)(=O)c3ccccc3)CC2)nc2sccn12,inhibition,[1],-0.76%
CC(C)NC(=O)CSc1nnc(COc2ccccc2Cl)o1,inhibition,[1],8.56%
O=c1cc(CSc2nc3cc(Cl)ccc3o2)nc2sccn12,inhibition,[1],4.21%
O=c1cc(CN2CCN(S(=O)(=O)c3ccc4ccccc4c3)CC2)nc2sccn12,inhibition,[1],-6.82%
O=c1cc(CSc2ccc(S(=O)(=O)N3CCCCC3)cn2)nc2sccn12,inhibition,[1],24.1% (active)
O=c1cc(CSc2nnc(COc3ccccc3Cl)o2)nc2sccn12,inhibition,[1],25.3% (active)
CN(C)CCCNS(=O)(=O)c1cc(Cl)c(Cl)cc1Cl,inhibition,[1],0.71%
C#CCOC(=O)Nc1ccc(OCC(F)(F)F)nc1,inhibition,[1],-3.37%
O=C(O)Cc1cc(C(=O)Nc2ccc(Br)cc2)sc1-c1ccccc1,inhibition,[1],8.41%
COc1ccc([N+](=O)[O-])cc1NC(=O)C(C)OC(=O)c1cccnc1 (configuration not stated),inhibition,[1],-3.23%
CC(C)[C@H](NC(=O)c1ccc(Cl)c([N+](=O)[O-])c1)C(=O)NCc1ccc(F)cc1,inhibition,[1],3.78%
Cc1cc(NC(=O)c2ccco2)ncc1NC(=O)CCc1ccccc1,inhibition,[1],29.7% (active)
Cc1cc(NC(=O)c2ccccc2)ncc1NC(=O)c1ccco1,inhibition,[1],5.34%
Cc1cc(NC(=O)c2ccco2)ncc1NC(=O)Cc1ccccc1,inhibition,[1],0.67%
CC1CCCC(NC(=O)CCn2c(=S)oc3ccccc32)C1C (configuration not stated),inhibition,[1],3.48%
Cc1ccc(-n2c(-c3nn(C)c(C)c3Cl)n[nH]c2=S)cc1,inhibition,[1],1.9%
CNC(=O)C1CC(=O)N(Cc2ccc3c(c2)OCO3)C(=Nc2ccc(F)cc2)S1 (configuration not stated),inhibition,[1],-5.29%
CCNC(=O)C1CC(=O)N(Cc2ccc3c(c2)OCO3)C(=Nc2ccc(F)cc2)S1 (configuration not stated),inhibition,[1],27% (active)
CCNC(=O)C1CC(=O)N(Cc2ccc3c(c2)OCO3)C(=Nc2ccc(OCC)cc2)S1 (configuration not stated),inhibition,[1],-1.35%
COc1ccc(NC(=S)N2CCN(c3ncccn3)CC2)cc1,inhibition,[1],4.34%
CC1=CC(c2ccccc2)n2nnnc2N1 (configuration not stated),inhibition,[1],-5.78%
c1ccc(N2CCN(c3nc4ccccc4n4cnnc34)CC2)cc1,inhibition,[1],14.5%
c1ccc2c(c1)nc(N1CCOCC1)c1nncn12,inhibition,[1],4.1%
c1cnc(N2CCN(c3nc4ccccc4n4cnnc34)CC2)nc1,inhibition,[1],24.4% (active)
Cc1cc(C)n(Cc2nc3ccccc3n2C)n1,inhibition,[1],-3.79%
CC(C)(C)[C@H]1C=C(C(=O)NC2CC2)O[C@@H](OCc2ccc(CO)cc2)C1,inhibition,[1],1.09%
NC(=O)c1sc(=S)n2c1[nH]c(=O)c1sccc12,inhibition,[1],17.2%
CCCCCNC(=O)c1ccc2c(=O)n(CC3CCCO3)c(=O)[nH]c2c1 (configuration not stated),inhibition,[1],4.6%
CC(=O)NNC(=O)c1sc(=S)n(C)c1C,inhibition,[1],0.62%
O=C(NCc1ccccc1)c1sc(=S)n2c1[nH]c(=O)c1ccccc12,inhibition,[1],18.5%
O=C(NC1CCCCC1)c1sc(=S)n2c1[nH]c(=O)c1ccccc12,inhibition,[1],0.76%
Cc1ccc(CNC(=O)c2ccc3c(=O)[nH]c4c(C(=O)NCC5CCCO5)sc(=S)n4c3c2)cc1 (configuration not stated),inhibition,[1],23%
CCCCCNC(=O)c1ccc2c(=O)n(CC3CCCO3)c(=S)[nH]c2c1 (configuration not stated),inhibition,[1],5.58%
O=C(NCC1CCCO1)c1sc(=S)n2c1[nH]c(=O)c1ccc(C(=O)N3CCCCC3)cc12 (configuration not stated),inhibition,[1],20.2%
Cn1c(SCc2ccccc2)nc2ccsc2c1=O,inhibition,[1],2.71%
CCN(CC)Cc1ccc(NC(=O)c2sc3cc(Cl)ccc3c2Cl)cc1,inhibition,[1],5.72%
NC(CC(=O)O)c1ccc(F)cc1 (configuration not stated),inhibition,[1],0.38%
O=C(O)CCC(=O)Nc1nc2ccccc2s1,inhibition,[1],1.12%
COc1ccc(N=C2SC(CC(=O)Nc3ccc(F)cc3)C(=O)N2Cc2ccco2)cc1 (configuration not stated),inhibition,[1],5.55%
Cc1ccc(CN2CCN(C3CSCCSC3)CC2CCO)cc1 (configuration not stated),inhibition,[1],-1.96%
CCn1c(NC(=O)c2ccccc2)c(-c2cccs2)c(=O)c2ccccc21,inhibition,[1],7.57%
O=S(=O)(Nc1nc2ccccc2nc1Nc1ccc2c(c1)OCO2)c1ccccc1,inhibition,[1],33.5%
Cc1ccc(OCC(=O)Nc2ccc(S(=O)(=O)Nc3ccccn3)cc2)cc1C,inhibition,[1],-0.21%
COc1cccc(C(=O)Nn2c(C)nnc2-n2nc(C)cc2C)c1,inhibition,[1],8.95%
COC(=O)c1cc(=O)n(Cc2ccc3c(c2)OCO3)c(=Nc2ccccc2)s1,inhibition,[1],26.5% (active)
COc1cc(/C=C(\C#N)C(N)=O)ccc1OS(=O)(=O)c1ccc(C)cc1,inhibition,[1],12.9%
COn1c(SCc2cccnc2)nc2ccccc2c1=O,inhibition,[1],-0.13%
Cc1ccc2c(c1)sc1ncc(NC(=O)c3ccc(F)cc3)c(=O)n12,inhibition,[1],-0.5%
O=C(c1cnc2n(c1=O)CCS2)N(c1ccccc1)C1CCCCC1,inhibition,[1],3.16%
O=C(COC(=O)c1ccc(NS(=O)(=O)c2cccs2)cc1O)Nc1nc2ccccc2s1,inhibition,[1],8.12%
NC1=Nc2cccc3cccc1c23,inhibition,[1],3.4%
COc1cc(C)nc(N2CCCC(C(=O)Nc3cccc(Cl)c3Cl)C2)n1 (configuration not stated),inhibition,[1],1.36%
COC(=O)C1=C(N)Oc2cc(C)n(CCCn3ccnc3)c(=O)c2C1c1ccc(Cl)cc1 (configuration not stated),inhibition,[1],27.9% (active)
